Measurements: PubChem BioAssay (NCATS)
Several values for one entry are separate records, joined by “and”; a condition that tells them apart may be missing. Equal entries are not always repeated. Results filed as inconclusive are left out. Activity calls are given as the source filed them. The call rests on the fitted dose curve; in most records, active means well fitted curve in the direction sought with a large enough effect; inconclusive means small, poorly fitted or top-dose-only effect, or another doubt; inactive means no such curve, though single readings can be large; an effect the other way counts as inactive or inconclusive.

What was measured:
[1] = qHTS of pediatric cancer cell lines to identify multiple opportunities for drug repurposing: Primary screen for NB-EBc1 cells (AID 1347095);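 on activity change, negative = cytotoxic: plate controls were DMSO neutral control for no effect and bortezomib for full effect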
Method in brief: (§1)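 500-1,000 cells/well; 5 h pre-incubation 37 °C/5% CO2; compound pinned; 48 h; CellTiter-Glo, 15 min RT; luminescence. MIPE 11-pt from 0.78 nM, NPC 8-pt from 0.59 nM final. Bortezomib 2.3 µM final as positive control.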

[2] = qHTS of pediatric cancer cell lines to identify multiple opportunities for drug repurposing: Primary screen for U-2 OS cells (AID 1347096);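 further: plate controls were DMSO wells for no effect and bortezomib positive control wells for full effect; nearly all actives have a fitted effect of over 50% in size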
Method in brief: (§2)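 Cells (500-1,000/well) in growth media were settled 5 h at 37 degrees C, then given compounds for 48 h. Viability was read as CellTiter-Glo luminescence. Primary runs used MIPE at 11 points (0.78 nM-46 µM) and NPC at 8 points (0.59 nM-46 µM); follow-ups used 11 points.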

[3] = qHTS of pediatric cancer cell lines to identify multiple opportunities for drug repurposing: Primary screen for NB1643 cells (AID 1347099); further: nearly all actives have a fitted effect of over 50% in size;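 on activity change, negative = cytotoxic: plate controls were DMSO neutral control for no effect and bortezomib positive control for full effect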
Method in brief: as §1

[4] = qHTS of pediatric cancer cell lines to identify multiple opportunities for drug repurposing: Primary screen for BT-12 cells (AID 1347101); further: nearly all actives have a fitted effect of over 25% in size; further: potency means the concentration at half of the fitted maximal effect;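 on activity change, negative = cytotoxic: plate controls were DMSO for no effect and bortezomib positive control for full effect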
Method in brief: (§3)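 Cells (500-1,000/well) rested 5 h, then received compounds for 48 h; metabolically active cells were measured by CellTiter-Glo luminescence. Final concentrations spanned up to 46 µM (MIPE, 11-point) or 0.59 nM-46 µM (NPC, 8-point) in primary screens, 11-point in follow-ups.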

[5] = qHTS of pediatric cancer cell lines to identify multiple opportunities for drug repurposing: Primary screen for OHS-50 cells (AID 1347103); further: nearly all actives have a fitted effect of over 40% in size; further: potency means the concentration at half of the fitted maximal effect;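 on activity change, negative = cytotoxic: plate controls were DMSO neutral control for no effect and bortezomib positive control for full effect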
Method in brief: as §3

[6] = qHTS of pediatric cancer cell lines to identify multiple opportunities for drug repurposing: Primary screen for MG 63 (6-TG R) cells (AID 1347105); further: nearly all actives have a fitted effect of over 50% in size; on activity change, negative = cytotoxic: on the % scale 0 is the no-effect control and ±100 the full control effect
Method in brief: as §1

[7] = qHTS of pediatric cancer cell lines to identify multiple opportunities for drug repurposing: Primary screen for control Hh wild type fibroblast cells (AID 1347106); further: nearly all actives have a fitted effect of over 55% in size;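 on activity change, negative = cytotoxic: series mostly up to about 46 µM; on the % scale 0 is the no-effect control and ±100 the full control effect; a drop in luminescence marks cytotoxicity and a rise apparent proliferation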
Method in brief: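 Viability after 48 h compound treatment at 37C, 500-1,000 cells/well, read as ATP luminescence with CellTiter-Glo. Primary screens used 11-point (MIPE, 0.78 nM-46 µM) or 8-point (NPC, 0.59 nM-46 µM) final concentrations; follow-up screens used 11-point dilutions.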

[8] = qHTS of pediatric cancer cell lines to identify multiple opportunities for drug repurposing: Primary screen for Rh30 cells (AID 1347107); further: series mostly up to about 46 µM; on the % scale 0 is the no-effect control and ±100 the full control effect; nearly all actives have a fitted effect of over 75% in size
Method in brief: as §2

[9] = qHTS of pediatric cancer cell lines to identify multiple opportunities for drug repurposing: Primary screen for Rh41 cells (AID 1347108); further: nearly all actives have a fitted effect of over 70% in size; further: potency means the concentration at half of the fitted maximal effect;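 on activity change, negative = cytotoxic: series mostly up to about 46 µM; luminescence drop marks cytotoxic hits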
Method in brief: as §1

[10] = qHTS of pediatric cancer cell lines to identify multiple opportunities for drug repurposing: Primary screen for BT-37 cells (AID 1347094); further: potency means the concentration at half of the fitted maximal effect;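 on activity change, negative = cytotoxic: series mostly up to about 57 µM; plate controls were DMSO for no effect and bortezomib for full effect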
Method in brief: as §1

[11] = qHTS of pediatric cancer cell lines to identify multiple opportunities for drug repurposing: Primary screen for Saos-2 cells (AID 1347097); further: nearly all actives have a fitted effect of over 40% in size; further: potency means the concentration at half of the fitted maximal effect
Method in brief: as §1

[12] = qHTS of pediatric cancer cell lines to identify multiple opportunities for drug repurposing: Primary screen for LAN-5 cells (AID 1347100); further: potency means the concentration at half of the fitted maximal effect;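 on activity change, negative = cytotoxic: plate controls were DMSO neutral control for no effect and bortezomib positive control for full effect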
Method in brief: as §2

[13] = qHTS of pediatric cancer cell lines to identify multiple opportunities for drug repurposing: Confirmatory screen for A673 cells (AID 1347110);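 further: potency means the concentration at half of the fitted maximal effect; cells exposed to compound for 48 h before the viability read; nearly all actives have a fitted effect of over 65% in size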
Method in brief: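 Cells plated at 500-1,000/well were treated five hours later with multi-point dilutions up to 46 µM final. After two days, CellTiter-Glo was added and luminescence read.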

[14] = qHTS of pediatric cancer cell lines to identify multiple opportunities for drug repurposing: Confirmatory screen for SK-N-MC cells (AID 1347111);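 further: potency means the concentration at half of the fitted maximal effect; cells exposed to compound for 48 h before the readout; nearly all actives have a fitted effect of over 70% in size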
Method in brief: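 Metabolically active cells were quantified by ATP-dependent luminescence (CellTiter-Glo, 15 min at room temperature) following 48 h treatment. Cells had been plated at 500-1,000 per well and settled for 5 h beforehand.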

[15] = qHTS of pediatric cancer cell lines to identify multiple opportunities for drug repurposing: Confirmatory screen for BT-12 cells (AID 1347112); further: nearly all actives have a fitted effect of over 55% in size; further: potency means the concentration at half of the fitted maximal effect
Method in brief: as §2

[16] = qHTS of pediatric cancer cell lines to identify multiple opportunities for drug repurposing: Confirmatory screen for LAN-5 cells (AID 1347113); further: nearly all actives have a fitted effect of over 65% in size; further: potency means the concentration at half of the fitted maximal effect
Method in brief: as §2

[17] = qHTS of pediatric cancer cell lines to identify multiple opportunities for drug repurposing: Primary screen for RD cells (AID 1347104); further: nearly all actives have a fitted effect of over 55% in size;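 on activity change, negative = cytotoxic: plate controls were DMSO for no effect and bortezomib for full effect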
Method in brief: as §1

[18] = qHTS of pediatric cancer cell lines to identify multiple opportunities for drug repurposing: Primary screen for SK-N-SH cells (AID 1347098); further: nearly all actives have a fitted effect of over 65% in size;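 on activity change, negative = cytotoxic: DMSO served as neutral control and bortezomib at 2.3 µM as positive control; on the % scale 0 is the no-effect control and ±100 the full control effect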
Method in brief: as §3

[19] = qHTS of pediatric cancer cell lines to identify multiple opportunities for drug repurposing: Primary screen for Rh18 cells (AID 1347102); further: on the % scale 0 is the no-effect control and ±100 the full control effect; nearly all actives have a fitted effect of over 65% in size
Method in brief: as §2

[20] = qHTS of pediatric cancer cell lines to identify multiple opportunities for drug repurposing: Confirmatory screen for NB1643 cells (AID 1347109); further: potency means the concentration at half of the fitted maximal effect; nearly all actives have a fitted effect of over 45% in size
Method in brief: as §2

CN1C[C@H](CNC(=O)OCc2ccccc2)C[C@@H]2c3cccc4c3c(cn4C)C[C@H]21
active: Potency [4] 15.5 µM | Potency [5] 21.9 µM
inactive: Potency [1] | Potency [2] | Potency [3] | Potency [6] | Potency [7] | Potency [8] | Potency [9]

C=C(C)[C@H]1Cc2c(ccc3c2O[C@@H]2COc4cc(OC)c(OC)cc4[C@@H]2C3=O)O1
inactive: Potency [7] | Potency [8]
active: Potency [10] 777 nM and 2.17 µM | Potency [11] 944 nM | Potency [12] 1.68 µM and 526 nM | Potency [4] 87.1 nM and 122 nM | Potency [5] 138 nM and 243 nM | Potency [9] 1.06 µM | Potency [13] 3.69 µM | Potency [14] 1.65 µM | Potency [15] 2.61 µM | Potency [16] 1.17 µM

Cc1cc(SCc2sc(-c3ccc(C(F)(F)F)c(F)c3)nc2C)ccc1OCC(=O)O
inactive: Potency [2] | Potency [3] | Potency [12] | Potency [4] | Potency [17] | Potency [6] | Potency [7] | Potency [8] | Potency [9]

CCCN1CCC[C@@H]2Cc3nc(N)ncc3C[C@H]21
inactive: Potency [10] | Potency [2] | Potency [18] | Potency [3] | Potency [12] | Potency [4] | Potency [19] | Potency [5] | Potency [17] | Potency [6] | Potency [7] | Potency [8] | Potency [9]

C=C1C[C@@H]2[C@H](CC[C@]3(C)C(=O)CC[C@@H]23)[C@@]2(C)C=CC(=O)C=C12
inactive: Potency [1] | Potency [2] | Potency [18] | Potency [3] | Potency [12] | Potency [17] | Potency [6] | Potency [7] | Potency [8] | Potency [9]

C[C@@H]1O[C@@H](O[C@H]2C[C@@H](O)[C@]3(CO)[C@H]4[C@H](O)C[C@]5(C)[C@@H](C6=CC(=O)OC6)CC[C@]5(O)[C@@H]4CC[C@]3(O)C2)[C@H](O)[C@H](O)[C@H]1O
active: Potency [10] 15.3 nM and 49 nM | Potency [11] 59 nM and 75 nM | Potency [3] 187 nM and 299 nM | Potency [12] 46.9 nM and 211 nM | Potency [4] 27.3 nM and 61.7 nM | Potency [5] 19.3 nM and 49 nM | Potency [17] 14.8 nM and 33.5 nM | Potency [6] 14.8 nM and 33.5 nM | Potency [7] 0.0148 µM | Potency [20] 369 nM and 585 nM | Potency [13] 329 nM and 282 nM | Potency [14] 131 nM and 293 nM | Potency [15] 131 nM and 147 nM | Potency [16] 329 nM and 414 nM
inactive: Potency [8]

O=C(O)c1ccc2[nH]cc(CCCCN3CC=C(c4ccccc4)CC3)c2c1
inactive: Potency [10] | Potency [2] | Potency [3] | Potency [12] | Potency [4] | Potency [17] | Potency [6] | Potency [7] | Potency [8] | Potency [9]

CCOC(=O)C1(c2ccccc2)CCN(CCC(C#N)(c2ccccc2)c2ccccc2)CC1
inactive: Potency [2] | Potency [18] | Potency [7]
active: Potency [1] 18.8 µM | Potency [5] 12.3 µM

COC[C@H]1OC(=O)c2coc3c2[C@@]1(C)C1=C(C3=O)C2CCC(=O)[C@@]2(C)C[C@H]1OC(C)=O (stereo not given in full)
active: Potency [11] 4690 nM | Potency [3] 11.8 µM | Potency [12] 11.8 µM | Potency [5] 4.32 µM | Potency [17] 18.7 µM | Potency [6] 9.35 µM | Potency [9] 18.7 µM

Clc1ccc(COC(Cn2ccnc2)c2ccc(Cl)cc2Cl)cc1 (stereo not given)
inactive: Potency [2] | Potency [19] | Potency [6] | Potency [7] | Potency [8]
active: Potency [3] 26.6 µM | Potency [4] 15.5 µM

CNC(=O)N1N=C(c2ccc(N)cc2)c2cc3c(cc2CC1C)OCO3 (stereo not given)
inactive: Potency [2] | Potency [7] | Potency [8]
active: Potency [12] 5.9 µM | Potency [5] 3.85 µM

Cc1ccc2c(c1)C1CN(C)CCC1N2 (stereo not given)
inactive: Potency [10] | Potency [2] | Potency [3] | Potency [12] | Potency [4] | Potency [19] | Potency [5] | Potency [17] | Potency [6] | Potency [7] | Potency [8] | Potency [9]

Oc1cccc2cccnc12
inactive: Potency [10] | Potency [6] | Potency [8]

Oc1ccc(Cl)cc1Cc1ccccc1
inactive: Potency [2] | Potency [3] | Potency [4] | Potency [19] | Potency [7] | Potency [8] | Potency [9]
active: Potency [11] 24.6 µM and 23.7 µM | Potency [18] 35.8 µM and 17.2 µM | Potency [5] 25.6 µM

Cn1cc(C2=C(c3cn(C4CCN(Cc5ccccn5)CC4)c4ccccc34)C(=O)NC2=O)c2ccccc21
inactive: Potency [10] | Potency [2] | Potency [3] | Potency [4] | Potency [19] | Potency [17] | Potency [7] | Potency [8] | Potency [9] | Potency [15]

C[C@]12C/C(=C/O)C(=O)C[C@@H]1CC[C@@H]1[C@@H]2CC[C@@]2(C)[C@H]1CC[C@]2(C)O
inactive: Potency [2] | Potency [17] | Potency [6] | Potency [7] | Potency [8] | Potency [9]

O=C1NCN(c2ccccc2)C12CCN(CC1COc3ccccc3O1)CC2 (stereo not given)
inactive: Potency [10] | Potency [2] | Potency [18] | Potency [3] | Potency [12] | Potency [4] | Potency [19] | Potency [5] | Potency [17] | Potency [6] | Potency [7] | Potency [8] | Potency [9]

Cn1c(CCCC(=O)O)nc2cc(N(CCCl)CCCl)ccc21
inactive: Potency [2] | Potency [11] | Potency [4] | Potency [19] | Potency [17] | Potency [6] | Potency [7] | Potency [8] | Potency [9] | Potency [15] | Potency [16]
active: Potency [1] 2.64 µM | Potency [3] 18.7 µM | Potency [5] 24.6 µM and 24.3 µM | Potency [20] 16.5 µM | Potency [14] 3.69 µM

CN(C)[C@@H]1C(=O)C(C(N)=O)=C(O)[C@@]2(O)C(=O)C3=C(O)c4c(O)cccc4[C@@](C)(O)[C@H]3C[C@@H]12
inactive: Potency [1] | Potency [2] | Potency [11] | Potency [12] | Potency [19] | Potency [5] | Potency [17] | Potency [6] | Potency [7] | Potency [8] | Potency [9]

NCC(CC(=O)O)c1ccc(Cl)cc1 (stereo not given)
inactive: activity change, negative = cytotoxic [10] -2.84% [at 0.745 µM] | activity change, negative = cytotoxic [2] -3.85% [at 0.597 µM] | activity change, negative = cytotoxic [3] -5.29% [at 0.597 µM] | activity change, negative = cytotoxic [12] -9.23% [at 0.597 µM] | activity change, negative = cytotoxic [4] 1.13% [at 0.745 µM] | activity change, negative = cytotoxic [19] -2.74% [at 0.597 µM] | activity change, negative = cytotoxic [5] -11.1% [at 0.73 µM] | activity change, negative = cytotoxic [17] 1.05% [at 0.597 µM] | activity change, negative = cytotoxic [6] -15.2% [at 0.597 µM] | activity change, negative = cytotoxic [7] 6.77% [at 0.597 µM] | activity change, negative = cytotoxic [8] -0.257% [at 0.597 µM] | activity change, negative = cytotoxic [9] 9.97% [at 0.597 µM]
